In all, about 330,000 compounds went through this assay and about 980 (0.3%) were called active.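 The calls were made as follows: active = percent response vs DMSO below 50%; inconclusive = fewer than 70 events counted for the yeast strain; inactive = the rest.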 For the sample, actives were picked, then their nearest neighbours and some compounds at random.
Experiment: RPL19A-GFP expression modulators in yeast, primary screen, cell-based, S. cerevisiae, multiplex flow cytometry, MLPCN (AID 2025);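 also: median channel GFP fluorescence of the barcoded RPL19A-GFP strain; ratio of sample median GFP to plate DMSO average so 100% = DMSO; lower means less RPL19A-GFP as with rapamycin TOR inhibition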
Settings: S. cerevisiae RPL19A-GFP strain, 3 h, at 10 µM, active compounds read low

Row | SMILES | percent response vs DMSO
1 | OC1/C(=C/c2ccc(C(F)(F)F)cc2)N2CCC1CC2 (stereo not given) | 97.2% (inactive)
2 | C/C(CCc1c[nH]c2ccccc12)=N\O | 100% (inactive)
3 | OCC#CC[N+]1(CC#Cc2ccccc2)CCCC1 | 99.6% (inactive)
4 | NCCc1c[nH]c2ccc(O)cc12 | 32.1% [may fluoresce violet] (active)
5 | Cc1cccc2c(CCN)c[nH]c12 | 101% (inactive)

Reference: PubChem BioAssay AID2025 (NMMLSC, 2009)
